# In the library only some 7.2% were active in any assay of this set; here they are far more common.
# Sm TGR inh: qHTS Assay for the Inhibitors of Schistosoma Mansoni Peroxiredoxins. AID 485364, 2010. Potency, µM (series often up to 114 µM), inactives show at the top dose activity change, negative = inhibition, most hits filed as inhibitors. purified TGR, DTNB reduction, TNB absorbance 405 nm. Schistosoma mansoni thioredoxin glutathione reductase (TGR), Q962Y6. 3% of 360,000 active; also: nearly all actives have a fitted effect of over 60% in size
#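 TGR 20 nM + NADPH 100 uM (dispensed conc.), cpd preinc 15 min RT; start with NADPH (500 uM addition) then DTNB (15 mM addition). Kinetic TNB absorbance, 405 nm filter. Four-parameter Hill fit across titration.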
# Lassa entry inh: qHTS for Inhibitors of binding or entry into cells for Lassa Virus | Lassa virus pseudotype entry inhibition, cell reporter | Potency, µM (series often up to 37.9 µM), inactives show top-dose activity change, negative = inhibition, most hits filed as inhibitors | 1.2% of 300,000 active; calls by dose curve; tested in HEK293 cells; also: nearly all actives have a fitted effect of over 50% in size
# MARV entry inh: qHTS for inhibitors of binding or entry into cells for Marburg Virus | Potency, µM (titrated, usually from 37.8 µM), inactives show at the top dose activity change, negative = inhibition, hits mostly inhibitors | Marburg virus pseudotyped entry inhibition, cell reporter | 1.8% of 300,000 active; calls by dose curve; tested in HEK293 cells
# FMDV inh: High Throughput Screening for Foot and Mouth Disease Virus Antivirals; FMDV antiviral cell-based qHTS; Potency, µM (doses to about 57.9 µM), inactives show at the highest dose activity change, negative = inhibition, most hits filed as inhibitors; 1.2% of 410,000 active; AID 1159524, 2015; calls by dose curve; tested in HEK293T cells; also: read-out not given here; nearly all actives have a fitted effect of over 45% in size
# HCV inhibitor: qHTS Assay for Inhibitors of Hepatitis C Virus (HCV) | 3.4% of 340,000 active | Huh7.5.1 HCVcc-Cre infection, luciferase reporter, 44 h | AID 651820, 2012 | Potency, µM (series often up to 41.8 µM), inactives show top-dose activity change, negative = inhibition, actives largely listed as inhibitors
#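 After 44 h co-culture of compound, cells and HCVcc-Cre (~0.5 moi), substrate is added for 15 min at room temperature and luciferase measured over 15 sec. Cells were seeded at 1,000/well and pre-cultured 4 h.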
# RE007 growth inh: qHTS Assay for Inhibitors of the HIV-1 protein Vpr; S. pombe RE007 Vpr strain, BacTiter-Glo ATP luminescence, 24 h; Potency, µM (series often up to 92.2 µM), for the others: at the highest dose activity change, negative = less growth, actives largely listed as inhibitors; 0.21% of 360,000 active; active = well fitted falling curve with a large enough effect; inconclusive = small, poorly fitted or top-dose-only effect; inactive = no such curve, though single readings can be large or run the other way; also: nearly all actives have a fitted effect of over 50% in size
#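 Fission yeast RE007 carrying one integrated HIV-1 vpr copy, seeded at OD 0.01 in PMG+AL medium with 23 nL pinned compound. Grown 24 h at 30 degrees; viability read by BacTiter-Glo luminescence after 5 min.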
# Active calls of the source: *; ? = inconclusive; . = not tested or not shown; ! = not confirmed by another sample; [ ] = another dose, or the depositor's remark. Unless noted, calls follow the shape of the dose curve; as a rule, active = well fitted curve in the direction sought with a large enough effect; inconclusive = small, poorly fitted or top-dose-only effect, or another doubt; inactive = no such curve, though single readings can be large; an effect the other way counts as inactive or inconclusive. % is scaled to controls: 0 for no effect and ±100 for the full control effect; potency is read from the fitted curve at half-maximal effect.
SMILES,Sm TGR inh,Lassa entry inh,MARV entry inh,FMDV inh,HCV inhibitor,RE007 growth inh
COc1ccc(-c2cc(C(F)(F)F)nc(S(=O)(=O)CCCC(=O)Nc3ccccc3C(F)(F)F)n2)cc1OC,?,0%[46.1 µM],-19%[46.1 µM],22µM*,.,.
CN(C)c1cc(O)c(C(=S)Nc2ccccc2)c(N(C)C)c1,?,10%,?,4%,11µM*,-11%
Cc1cccc(N2C(=O)CC(Sc3nccc(C)n3)C2=O)c1 (configuration not stated),-18%,-4%,11%,-10%,-11%,-13%
COC(=O)C1=C(C(=O)OC)C2OC1c1cc3ccccc3cc12,.,-12%,?,28µM*,?,35µM*
Cc1cc(C(=O)N/N=C/c2ccc(Cl)c([N+](=O)[O-])c2)c(C)n1-c1ccc(F)cc1,-17%,13µM*,?,-32%,?,3%
CCc1ccc(/C=N/NC(=O)c2cc(C3CC3)nc3ccc(Br)cc23)s1,-8%,?,?,0%,22µM*,6%
N#Cc1ccc(CN2CCN(C(=O)c3ccc(S(=O)(=O)NCc4ccco4)cc3)CC2)cc1,-27%,.,.,?,6.3µM*,1%
O=C(COc1ccccc1)NCC(=O)Nc1ccc(S(=O)(=O)NCc2ccco2)cc1,?,-8%,4%,-17%,17%,-20%
CC(C)CN1CC[C@@]2(CCCN(C(=O)c3cc(C(F)(F)F)cc(C(F)(F)F)c3)C2)C1,.,.,.,-12%,.,.
Cc1cccc(C)c1NC(=O)Cn1cc(C(=O)c2ccco2)c2ccccc21,-9%,-3%[46.1 µM],?,-8%,.,.
CN(C)CCCN1C(=O)C(O)=C(C(=O)c2cc3ccccc3o2)[C@@H]1c1ccccc1,.,.,11%,.,.,.
Cc1ccc(S(=O)(=O)N(CC(=O)NCCSCc2ccco2)c2ccc(F)cc2)cc1,13µM*,.,.,.,.,.
Cc1ccc(NCc2nnc(SCC(=O)NCc3ccco3)n2CC2CCCO2)cc1Cl (configuration not stated),50µM*,-1%,-12%,-21%,-19%,27%
Cc1ccc(CNC(=O)CS(=O)(=O)c2cccc3nsnc23)cc1,4%,?,.,8%,.,.
CCOc1c(Cl)cc(CNc2ccc(S(N)(=O)=O)cc2)cc1OC,3%,?,0%,?,4%,-2%
CCc1nn(CCCC(=O)N2CCN(c3cccc(OC)c3)CC2)c(=O)c2cc3occc3n12,-5%,?,3%[46.1 µM],-2%,.,.
COc1ccc(CNC(=O)CSc2n[nH]c(-c3ccc(OC)cc3)n2)cc1,-2%,?,.,-13%,.,.
Cc1ccc(C)c(S(=O)(=O)N2CCN(C(=O)/C=C/c3ccco3)CC2)c1,4µM*,.,.,-22%,-5%,13%
CCOC(=O)C1=C(CN(CC)Cc2ccccc2)NC(=O)NC1c1ccc(Cl)cc1 (configuration not stated),-16%,5%[46.1 µM],?,?,.,.
CCc1cnc2c(c1SCc1cc(OC)cc(OC)c1)c(=O)n(C)c(=O)n2C,-4%,-13%[46.1 µM],.,-22%,.,.
CCc1ccc(S(=O)(=O)c2nnn3c2nc(Nc2ccc(NC(C)=O)cc2)c2sccc23)cc1,2%,?,.,0%,.,.
CCc1nnc2n1N=C(c1ccccc1)CS2,45µM*,.,.,-13%,8%,-1%
O=[N+]([O-])c1ccc(NN=Cc2cccc([N+](=O)[O-])c2)cc1,.,-4%[46.1 µM],2%[46.1 µM],-8%,?,1%
Cc1ccccc1-c1ccc2ncnc(NCc3cccs3)c2c1,.,.,.,-12%,.,.
CCOC(=O)c1c(C)[nH]c(CCC(=O)NCc2ccc(CC)cc2)c1C,-7%,-27%[46.1 µM],.,-24%,.,.
SMILES,Sm TGR inh,Lassa entry inh,MARV entry inh,FMDV inh,HCV inhibitor,RE007 growth inh
CCn1c(O)c(N=NC(=O)CNC(=O)c2ccco2)c2ccccc21,1%,.,.,-18%,-6%,-10%
O=C(NCc1nnc2n1CCN(Cc1ccnc3ccccc13)CC2)c1cccc(F)c1,.,.,.,-1%,.,.
CS(=O)(=O)c1nc([N+](=O)[O-])nn1CCCc1ccccc1,.,5%,?,18µM*,?,8%
Cc1cccc(Oc2sc(C(=O)c3ccccc3)c(N)c2C#N)c1,8%,1.6µM*,?,?,10µM*,-12%
CCOc1cc(CNCCO)cc(Br)c1OCc1cccs1,4%,-25%,?,?,5.6µM*,-12%
CN1CCc2cc(O)c(O)cc2C(c2ccccc2)C1 (configuration not stated),-34%,?,13µM*!,-16%,?,6%[18.4 µM]
CCCNC(=O)C1CCC(Cn2c(=O)c3sccc3n(CC(=O)NCc3ccccc3)c2=O)CC1 (configuration not stated),7%,0%[46.1 µM],.,-4%,.,.
CC[n+]1c(/C=C/c2ccc(OC)c(OC)c2)ccc2ccccc21,-34%,.,.,76%,2%,-27%
COc1ccccc1NC(=O)N(Cc1nnc2n1CCCCC2)c1ccc(F)cc1,10%,6%[46.1 µM],.,0%,.,.
CCCCN(C(=O)CSc1nnc(Nc2ccc(C)c(C)c2)s1)c1c(N)n(Cc2ccccc2)c(=O)[nH]c1=O,-10%,?,?,24%,10µM*,-4%
c1coc(-c2nc3ccccc3nc2-c2ccco2)c1,3.5µM*,-8%,?,.,-18%,-12%
Cc1cc(F)ccc1NCc1ccccc1-c1nnc(-c2ccccc2Cl)o1,2%,14%[46.1 µM],-2%[46.1 µM],15%,.,.
Cc1cccc(C2(c3cccc(C)c3)CC2C(=O)Nc2ccc([N+](=O)[O-])cc2O)c1 (configuration not stated),-7%,?,13µM*,?,?,0%
Cc1noc(C)c1CC(=O)NCC1Cc2cc(-c3cccc(OC(F)(F)F)c3)ccc2O1 (configuration not stated),.,.,.,-6%,.,.
O=C(N/N=C/c1ccc2c(c1)OCO2)c1cc(-c2ccco2)nc2ccccc12,-20%,-40%,?,0%,?,-5%
CCN1CCN(C(c2ccccc2Cl)c2sc3nc(-c4ccco4)nn3c2O)CC1 (configuration not stated),-5%,6%[46.1 µM],.,4%,.,.
O=C(Nc1ncc(Cc2cccc(Cl)c2)s1)c1cccs1,-22%,8.9µM*,10µM*,14%,22µM*,?
CC(=O)NC(c1cccs1)c1cc(Cl)c2ccccc2c1O (configuration not stated),?,.,.,-19%,.,.
Cc1ccc(CNC(=O)c2cc3c(=O)n4cccc(C)c4nc3s2)cc1,8%,-27%[46.1 µM],8%[46.1 µM],?,.,.

# Screening data (PubChem BioAssay)
